# TrxR1 inh: qHTS Assay for Inhibitors of Mammalian Selenoprotein Thioredoxin Reductase 1 (TrxR1): qHTS. recombinant rTrxR1, NADPH fluorescence consumption, selenite substrate. Potency, µM (highest dose often 114 µM), most hits filed as inhibitors. 390,000 tested, 1% active; note: nearly all actives have a fitted effect of over 65% in size
#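 Rat TrxR1 (90 nM in the dispensed reagent) was pre-reduced with 400 uM NADPH for 5 min at room temperature, then incubated with compound for 15 min. After 400 uM selenite was added, NADPH fluorescence (Ex 340/Em 450 nm) was followed for 8 min.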
# TrxR1 substrate: qHTS Assay for Substrates of Mammalian Selenoprotein Thioredoxin Reductase 1 (TrxR1): qHTS; Thioredoxin reductase 1, cytoplasmic (Rattus norvegicus), O89049; purified TrxR1 substrate turnover, NADPH consumption readout; Potency, µM (top dose mostly 114 µM); 390,000 tested, 0.01% active; AID 588456, 2011; note: nearly all actives have a fitted effect of over 50% in size
#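 Rat TrxR1, dispensed at 90 nM, was prereduced with 400 uM NADPH (final) for 5 min at ~22 deg C, then incubated with compound 15 min before 400 uM selenite. A first-read NADPH fluorescence drop versus no-compound background flagged substrates.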
# mIDH1 inhibitor: qHTS for Inhibitors of mutant isocitrate dehydrogenase 1 (IDH1): qHTS; Isocitrate dehydrogenase [NADP] cytoplasmic (Homo sapiens), O75874; IDH1-R132H enzyme, NADPH consumption, diaphorase/resazurin fluorescence; Potency, µM (series often up to 76.6 µM), actives largely listed as inhibitors; 390,000 tested, 0.093% active; AID 602179, 2012; note: nearly all actives have a fitted effect of over 65% in size
#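 IDH1-R132H (0.5 ug/mL) preincubated 30 min with compound, then NADPH (0.016 mM) and alpha-KG (2 mM) added; 80 min at RT, pH 7.5. Remaining NADPH coupled via diaphorase/resazurin to fluorescence (540/590 nm); concentration-response curves normalized to no-enzyme control.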
# Eya2 inh: qHTS Assay for Inhibitors of the Phosphatase Activity of Eya2. Protein phosphatase EYA2 (Homo sapiens), O00167. recombinant Eya2, OMFP fluorescence dephosphorylation (OMFP is methylfluorescein phosphate). Potency, µM (titrated, usually from 76.9 µM), actives largely listed as inhibitors. 330,000 tested, 0.006% active
# Target sequence (O00167 whole entry, looked up): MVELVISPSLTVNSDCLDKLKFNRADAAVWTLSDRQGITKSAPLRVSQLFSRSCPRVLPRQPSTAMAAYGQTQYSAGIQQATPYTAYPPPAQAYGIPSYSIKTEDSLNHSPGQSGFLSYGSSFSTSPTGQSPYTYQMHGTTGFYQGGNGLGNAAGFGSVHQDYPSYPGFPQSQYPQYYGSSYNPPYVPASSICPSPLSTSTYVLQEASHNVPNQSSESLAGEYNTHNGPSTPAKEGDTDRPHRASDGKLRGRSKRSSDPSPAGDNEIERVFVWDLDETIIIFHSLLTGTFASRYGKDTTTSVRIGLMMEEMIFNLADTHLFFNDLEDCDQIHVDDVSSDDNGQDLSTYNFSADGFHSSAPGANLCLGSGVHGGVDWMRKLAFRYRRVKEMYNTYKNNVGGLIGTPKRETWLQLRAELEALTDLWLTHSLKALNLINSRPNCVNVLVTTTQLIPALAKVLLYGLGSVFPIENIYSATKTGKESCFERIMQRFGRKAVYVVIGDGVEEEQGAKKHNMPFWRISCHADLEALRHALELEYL
#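 Eya2 (0.2 uM) preincubated 10 min at ambient with compound, then OMFP substrate added at 50 uM; 10 min reaction in 50 mM HEPES pH 7.5, 50 mM NaCl, 5 uM MgCl2, 0.05% BSA, 1 mM DTT. Fluorescence read at Ex 485/Em 525 nm.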
# RGS4 inhibitor: Inhibitors of Regulator of G Protein Signaling (RGS) 4: qHTS; Regulator of G-protein signaling 4 (Homo sapiens), P49798; Transcreener GDP fluorescence polarization, RGS4-accelerated GTP hydrolysis; Potency, µM (top dose mostly 114 µM), usual class: inhibitors; 390,000 tested, 0.039% active; AID 504845, 2011; note: nearly all actives have a fitted effect of over 75% in size
#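 MLSMR compounds (23 nl, pin-transferred) preincubated 10 min at room temperature with a 500nM (2x) first reagent, then RGS4 at 900nM (2x) plus Transcreener GDP mix added; fluorescence polarization (620/688 nm) read before and after 90 min at 30 °C.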
# Numbers stand for hits; - = inactive; ? = inconclusive; . = no result given; ! = a repeat was not active; [ ] = remark or other dose. The list is not random: actives were taken first. Their share in the collection is about 1.1%. Calls come from the whole dose curve; as a rule, active = well fitted curve in the direction sought with a large enough effect; inconclusive = small, poorly fitted or top-dose-only effect, or another doubt; inactive = no such curve, though single readings can be large; an effect the other way counts as inactive or inconclusive.
SMILES,TrxR1 inh,TrxR1 substrate,mIDH1 inhibitor,Eya2 inh,RGS4 inhibitor
NP(=O)(OCCCc1ccccc1)c1ccccc1 (stereo not given),-,-,-,-,-
Cc1ccccc1N1C(=O)NC(=O)/C(=C/c2ccc(N3CCOCC3)o2)C1=O,-,-,-,-,-
CCOc1ccc(N2C(=O)NC(=O)/C(=C\c3ccccc3[N+](=O)[O-])C2=O)cc1,8.91µM,-,-,-,?
O=[N+]([O-])c1ccc(N2CC2)c([N+](=O)[O-])c1,-,-,-,.,-
Cc1ccc(-c2nc3c(=O)n(C)c(=O)nc-3n(C)n2)cc1,11.2µM,12.6µM,.,.,-
C/C=C/c1ccc2c(c1)OCO2,-,-,-,-,-
CN(C)[C@@H]1C(=O)C(C(N)=O)=C(O)[C@@]2(O)C(=O)C3=C(O)c4c(O)cccc4[C@@](C)(O)C3[C@H](O)C12 (stereo not given in full),31.6µM!,-,-,-,?
CS(=O)(=O)c1ccc(C2=C(CNC(=O)c3nccs3)[C@H]3CC[C@@H](C2)N3Cc2ccco2)cc1,.,.,-,.,.
Cn1c(=O)oc(=O)c2ccccc21,56.2µM,-,-,.,-
CN1C2CC(OC(=O)C(CO)c3ccccc3)CC1C1OC12 (stereo not given),-,-,-,-,-
CCOC(=O)c1ccccc1C(=O)OCC,-,-,.,.,-
CN1C(=O)NC(=O)/C(=C\c2ccc([N+](=O)[O-])o2)C1=O,15.8µM,-,-,-,?
CCOc1ccc(N2C(=O)/C(=C/c3ccco3)C(=O)NC2=S)cc1,?,-,-,-,-
O=C1CN=C(c2ccc(Br)cc2)c2c(sc3c2CCCC3)N1CCN1CCCCC1,-,-,-,-,-
CC(C)C[C@H](NC(=O)[C@H](Cc1ccccc1)NC(=O)CNC(=O)[C@H](CS)N(C(=O)[C@@H](N)Cc1ccc(O)cc1)C(C)(C)C)C(=O)N([C@H](C(=O)O)[C@H](C)O)C(C)(C)C,.,.,.,.,-
CCOC(=O)C1=C(C)c2ccccc2OC1(C(=O)OCC)c1ccccc1 (stereo not given),44.7µM,-,-,-,-
O=C1NC(=O)N(c2cccc(Br)c2)C(=O)/C1=C/c1ccsc1,44.7µM,-,-,-,?
CC(N)c1cccc(Cl)c1Cl (stereo not given),-,-,.,-,-
Cc1nnc(NC(=O)c2cccn(Cc3ccccc3)c2=O)s1,-,-,-,.,-
CC1=NN(c2ccccc2)C(=O)/C1=C/c1c(O)[nH]c(=S)[nH]c1=O,17.8µM,?,-,-,?
CN(C)C1C(=O)C(C(N)=O)=C(O)[C@@]2(O)C(=O)C3=C(O)c4c(O)cccc4[C@@](C)(O)C3[C@H](O)C12 (stereo not given in full),.,.,.,.,-
Fc1ccc(C(OCCN2CCN(CCCc3ccccc3)CC2)c2ccc(F)cc2)cc1,-,-,.,-,37.7µM!
CNCCc1c[nH]c2ccc(O)cc12,?,-,-,-,?
CCCC[N+]12CCC(CC1)C(C(=O)c1cccs1)C2 (stereo not given),-,-,-,-,-
CNCCc1c[nH]c2ccccc12,56.2µM,-,-,-,-
SMILES,TrxR1 inh,TrxR1 substrate,mIDH1 inhibitor,Eya2 inh,RGS4 inhibitor
COc1ccc(C=C2C(=O)NC(=S)NC2=O)cc1,2.82µM,-,-,.,?
O=C1NC(=O)N(c2ccccc2)C(=O)/C1=C\c1ccc([N+](=O)[O-])s1,56.2µM,-,-,-,?
CC1CCC(NCCc2ccc3c(c2)OCO3)CC1 (stereo not given),-,-,-,-,-
Cc1ccc(-n2c(O)c(C=NCc3ccco3)c(=O)[nH]c2=S)cc1C,12.6µM,-,-,-,?
COc1ccc(C[C@H]2NC[C@H](O)[C@H]2OC(C)=O)cc1,39.8µM,-,-,.,-
COC(=O)C1=C(c2ccc(F)cc2F)C[C@@H]2CC[C@H]1N2C(=O)N1CCOCC1,-,-,-,-,-
Cn1ncnc2c(=O)n(C)c(=O)nc1-2,?,39.8µM,-,20µM,-
Cc1ccccc1N1C(=O)NC(=O)/C(=C\c2cc(Br)c(N3CCOCC3)o2)C1=O,22.4µM,-,-,-,-
O=[N+]([O-])c1ccc(Sc2nc3ccccc3o2)c([N+](=O)[O-])c1,0.631µM,-,-,-,-
COc1ccc(N2C(=O)NC(=O)/C(=C/c3ccc4c(c3)Cc3ccccc3-4)C2=O)cc1,.,.,.,-,.
O=C1NC(=S)NC(=O)C1=Cc1ccc(OCc2ccccc2)cc1,7.94µM,-,-,.,?
Brc1c(NC2=NCCN2)ccc2nccnc12,?,?,.,-,18.9µM
O=C1NC(=O)N(c2ccc(Br)cc2)C(=O)/C1=C/c1ccsc1,?,-,-,-,?
C=CCNC(=S)N1Cc2ccccc2-n2nncc2C1,.,.,-,.,.
CCOc1ccccc1N1C(=O)NC(=O)/C(=C/c2ccc3c4c(cccc24)CC3)C1=O,22.4µM,-,-,-,?
CN1C(=O)NC(c2cccc(O)c2)C(C(=O)c2cccs2)C1(O)C(F)(F)F (stereo not given),31.6µM,-,-,-,-
CN(C)c1ccc(C=C2C(=O)NC(=S)NC2=O)cc1[N+](=O)[O-],3.98µM,-,-,-,?
C[C@]1(O)CCC2C3CC[C@@H]4CC(=O)CC[C@]4(C)C3CC[C@@]21C (stereo not given in full),-,-[11.4 µM],-,-,-
Cn1cc(Br)c(C(=O)Nc2ccc3c(C(F)(F)F)cc(=O)oc3c2)n1,-,-,-,-,-
CN(C)c1ccc(N=O)cc1,5.01µM,?,.,.,.
COc1ccc(N2C(=O)NC(=O)/C(=C\c3ccccc3[N+](=O)[O-])C2=O)cc1,10µM,-,-,-,?
CCOC(=O)N1C(C)CN(/[N+]([O-])=N/Oc2ccc([N+](=O)[O-])cc2[N+](=O)[O-])CC1C (stereo not given),25.1µM,-,.,.,-
CCN1C[C@]2(C)CC[C@H](OC)[C@]34C2[C@H](OC(C)=O)[C@@]2(OCO[C@@]25C[C@H](OC)[C@H]2C[C@]3(O)C5[C@H]2OC)[C@@H]14,-,-,-,-,-
CC1CN(c2ccccc2)NC1=O (stereo not given),-,-,-,-,-
CCC(=NCc1ccco1)c1c(O)[nH]c(=O)[nH]c1=O,-,-,-,-,-
O=C1NC(=O)N(CCC2=CCCCC2)C(=O)/C1=C/c1cccs1,7.94µM,-,-,-,?
CN(C)c1ccc(C=C2C(=O)NC(=O)NC2=O)cc1[N+](=O)[O-],?,-,-,-,?

# Screening results deposited in PubChem BioAssay by National Center for Advancing Translational Sciences (NCATS).
